Neddylation inh – inhibitors of human cullin neddylation. P61081+Q13564. TR-FRET cullin neddylation, biochemical. inhibition, % at 25 µM. actives 0.58% (n = 360,000); in the data active = inhibition above about 36%
Target sequence (P61081 whole entry, looked up): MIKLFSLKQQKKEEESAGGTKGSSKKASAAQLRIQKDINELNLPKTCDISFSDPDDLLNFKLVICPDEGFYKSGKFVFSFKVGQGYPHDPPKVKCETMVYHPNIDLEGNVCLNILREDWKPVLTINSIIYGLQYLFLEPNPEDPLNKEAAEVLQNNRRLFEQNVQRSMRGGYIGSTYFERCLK
Target sequence (Q13564 whole entry, looked up): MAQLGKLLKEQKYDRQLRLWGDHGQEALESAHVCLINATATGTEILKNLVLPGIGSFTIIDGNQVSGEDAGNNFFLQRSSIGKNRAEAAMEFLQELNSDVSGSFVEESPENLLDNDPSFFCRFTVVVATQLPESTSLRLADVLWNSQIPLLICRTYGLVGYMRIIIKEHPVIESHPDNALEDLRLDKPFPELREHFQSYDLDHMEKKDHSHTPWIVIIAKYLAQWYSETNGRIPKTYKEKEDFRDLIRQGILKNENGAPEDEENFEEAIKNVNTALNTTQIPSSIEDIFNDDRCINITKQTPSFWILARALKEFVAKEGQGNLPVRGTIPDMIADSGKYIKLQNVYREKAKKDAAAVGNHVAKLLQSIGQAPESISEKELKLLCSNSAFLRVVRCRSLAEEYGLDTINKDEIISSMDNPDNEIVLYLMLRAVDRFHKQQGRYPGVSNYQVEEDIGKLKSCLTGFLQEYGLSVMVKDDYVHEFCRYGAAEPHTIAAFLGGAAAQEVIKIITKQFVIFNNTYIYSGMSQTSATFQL
ARNT-TACC3 inh – disrupts binding between human ARNT and TACC3; AlphaScreen His-ARNT PAS-B/GST-TACC3 binding, luminescence; TACC3 fragment carries E629A point mutation; inhibition, % at 9.99 µM; actives 0.66% (n = 390,000);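 active = mean inhibition of replicates at least 50% and at least half of replicates each reaching 50%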;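 note: 0% = complete ARNT plus TACC3 wells and 100% = ARNT alone without TACC3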
NadD block – NadD (S. aureus) enzyme inhibition | purified NadD enzyme, colorimetric absorbance read-out | inhibition, % at 20 µM | actives 0.78% (n = 360,000); in the data active = inhibition above about 26%
DAGLB inhibitor – diacylglycerol lipase beta (human) inhibition; Q8NCG7; HEK293T DAGLB membrane lysate, EnzChek fluorogenic substrate; inhibition, % at 5.17 µM; actives 0.059% (n = 340,000); AID 504411; in the data active = inhibition above about 34%;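 note: 0% = enzyme with vehicle and 100% = wells lacking enzyme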
sPLA2-III inh – Blocks human group III sPLA2 activity | Q9NZ20 | actives 0.56% (n = 370,000) | inhibition, % at 12.2 µM | QFRET BODIPY PC-A2 liposome hydrolysis, fluorescence;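 active = inhibition above mean plus 3 SD of compounds lying within the high and low control bounds, cut at about 19% in these data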;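 note: 0% = median of test compound wells and 100% = no enzyme DMSO wells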
* marks the source's active call; other numbers are inactive results; / = no result shown. Hits are enriched below; roughly 2% of the tested compounds scored in any of these assays.

SMILES	Neddylation inh	ARNT-TACC3 inh	NadD block	DAGLB inhibitor	sPLA2-III inh
COc1ccccc1-c1nnc(NC(=O)c2ccc(S(=O)(=O)N(C)C)cc2)o1	4.4	56.8*	12.3	2.8	-1.8
O=C(C[C@H]1C[C@H]2c3cc(NC(=O)CC4CC4)ccc3O[C@H]2[C@@H](CO)O1)NCc1cccnc1	/	-5.1	/	/	/
CC(Sc1nnc(NC2CCCCC2)s1)C(=O)Nc1ccc2c(c1)C(=O)c1ccccc1C2=O (configuration not stated)	-30.1	1.3	37.6*	3.9	-0.4
COc1cc([N+](=O)[O-])cc(/C=N/NC(=O)C(C)Nc2cccc3ccccc23)c1O (configuration not stated)	-53.2	15.3	48.4*	20.5	1.4
Cc1ccc(NC(=O)NNC(=O)COc2ccc3ccccc3c2)cc1	-38.1	-1.3	4.7	-0.5	-9.6
COC1=CC(=O)c2nc(Cl)ccc2C1=O	-23.8	/	3.4	/	2.6
COC(=O)C1=C(C)NC(=O)/C1=C\c1cc(C)n(-c2cc(C)cc(C)c2)c1C	0.9	7.6	31.7*	8.8	-4.7
O=C(CN1CC(=O)Oc2ccccc21)OCC(=O)c1ccc(F)cc1	-2.4	62.8*	-4.0	-2.9	3.8
COCCN(CCOC)S(=O)(=O)c1ccc(C(=O)Nc2nnc(C3CC3)o2)cc1	-10.2	47.0*	11.4	-0.2	4.8
O=C(CSc1ccc(-c2ccccc2)nn1)NC1CCCCC1	6.5	1.8	0.2	-1.2	1.2
CSc1ncc(C(=O)O)c(C)n1	-9.5	-4.3	-1.7	-0.5	11.2
CN(C)CC(=O)N1[C@@H]2c3ccc(-c4ccc(F)cc4)c(=O)n3C[C@@H]2[C@@H](CO)[C@@H]1C(=O)NC1CCC1	/	-18.8	/	/	/
C[C@@H]1CN([C@H](C)CO)C(=O)c2cc(NC(=O)C3CC3)ccc2O[C@H]1CN(C)C	/	49.0*	/	/	/
C[C@@H]1CN([C@@H](C)CO)C(=O)c2cc(-c3cccnc3)cnc2O[C@H]1CN(C)C(=O)C1CC1	/	-0.6	/	/	/
CC(C)NC(=O)N[C@H]1CC[C@@H](CC(=O)N2CCCCC2)O[C@@H]1CO	/	-4.3	/	/	/
COC(=O)C1CC(c2c(OC)cc(OC)cc2OC)=NO1 (configuration not stated)	1.3	-7.9	-4.7	2.0	5.3
CN(C)S(=O)(=O)c1cccc(NC(=O)COC(=O)c2ccc([N+](=O)[O-])o2)c1	-51.4	64.4*	-2.7	-0.2	5.3
COc1ccccc1N1CCN(Cc2ccc(OC)c(OC)c2OC)CC1	0.4	3.1	-2.5	-2.8	5.8
Cc1nc(SCC(=O)Nc2cccc(Cl)c2)n[nH]1	-1.8	-10.4	3.2	-0.3	-7.1
C(=N\Nc1nncn1/N=C/c1ccco1)/c1ccco1	-16.2	64.3*	-0.8	-1.9	-4.7
C[C@H]1CCCCO[C@@H](CN(C)Cc2ccc3c(c2)OCO3)[C@@H](C)CN([C@@H](C)CO)C(=O)c2cc(N(C)C)ccc2O1	/	7.6	/	/	/
CCNc1nc(NCC)nc(C(=O)OCCO)n1	3.9	49.4*	-0.8	-2.4	9.5
O=Cc1ccc2ccc3cccnc3c2n1	1.7	66.9*	1.7	-1.4	-3.0
CN1[C@@H]2c3ccc(-c4ccncc4)c(=O)n3C[C@H]1[C@H](CO)[C@H]2C(=O)Nc1nccs1	/	6.4	/	/	/
Cc1ccc(Nc2c(-c3ccccn3)nc3ccc(C)cn23)cc1	29.3	28.0	6.2	2.9	10.6
SMILES	Neddylation inh	ARNT-TACC3 inh	NadD block	DAGLB inhibitor	sPLA2-III inh
COc1ccc(NC(=O)N(C)C[C@@H]2Oc3ccc(NS(=O)(=O)c4ccc(OC)cc4)cc3CC(=O)N([C@@H](C)CO)C[C@H]2C)cc1	/	-5.3	/	/	/
Cc1ccc(Sc2ncnc(N)c2[N+](=O)[O-])cc1	-6.8	-3.8	-6.1	-1.0	1.2
COC(=O)C[C@@H]1CC[C@@H]2[C@H](COC[C@@H](O)CN2C(=O)Nc2ccccc2OC)O1	/	5.4	/	/	/
COc1ccccc1NC(=O)CCC(=O)Nc1cc(OC)c(NC(=O)c2cccs2)cc1OC	-10.1	26.1*	-6.5	1.2	3.4
CCC1=NN2C(=N)/C(=C\c3ccc(OCCOc4ccccc4)c(OC)c3)C(=O)N=C2S1	/	/	/	/	-4.9
COC1=CC(=O)c2c(ccc3ncnc(N)c23)C1=O	-38.9	30.8*	-0.2	-26.7	-12.3
O=C(N/N=C/c1cc(Br)cc([N+](=O)[O-])c1O)c1ccc(NC(=O)c2ccc(F)cc2)cc1	-46.6	8.7	53.9*	16.6	5.9
CCc1ccccc1NC(=O)CNC(=O)c1cc(C2CC2)nc2c1cnn2C(C)C	59.9*	-1.1	-6.1	-5.1	1.2
O=C(CN1CC(=O)Oc2ccccc21)OCC(=O)c1ccc(Br)cc1	-5.2	71.5*	-0.7	-3.3	4.0
Cc1cc(C(=O)Nc2cccc3c2O[C@@H](CN(C)CC2CC2)[C@@H](C)CN([C@H](C)CO)C3=O)n(C)n1	/	2.8	/	/	/
CCC(=O)NC(c1cccs1)c1cc([N+](=O)[O-])c2cccnc2c1O (configuration not stated)	-31.7	70.7*	7.1	22.4	18.9
Cc1cc(=O)[nH]c2c3ccccc3nn12	5.4	-4.7	-6.8	3.3	1.4
CCOc1cc(/C=C2\C(=N)N3N=C(S(C)(=O)=O)SC3=NC2=O)ccc1OCCOc1cccc(OC)c1	-2.2	-29.2	30.8*	-0.8	-17.1
Fc1cnc(N/N=C/c2ccc(-c3ccc(Br)cc3)o2)nc1N1CCOCC1	7.2	21.4	-0.7	-3.5	8.9
COc1ccc(C(=S)N2CCN(c3cccc(Cl)c3)CC2)cc1	-1.8	8.0	-1.6	-22.5	20.1*
O=C(O)c1cccc2c1C(=O)c1ccc(-c3ccc(F)cc3OCc3ccccc3)cc1S2(=O)=O	-42.0	10.6	14.1	6.8	/
CN1C(=O)c2cc(NC(=O)C3CC3)ccc2OC[C@@H]2O[C@H](CC(=O)NCc3cccc(F)c3)CC[C@@H]21	/	0.0	/	/	/
CCCc1cc(=O)oc2cc(C)c(CN3CCCC3)c(O)c12	15.2	-2.5	29.4*	16.6	9.3
CC(C)c1ccc(S(=O)(=O)/N=C2/C=C(Sc3ncn[nH]3)C(=O)c3ccccc32)cc1	-13.0	40.2	83.3*	1.5	/
COc1ccc(Cc2nnc3sc(SCC(=O)Nc4ccccc4)nn3c2=O)cc1OC	-0.7	62.8*	1.5	2.5	11.5
COc1cccc(/C=N/NC(=O)c2nc(-c3ccccc3)cc(-c3ccccc3)n2)c1O	-3.2	0.3	29.2*	8.8	-5.4
Nc1nc(Sc2ccc([N+](=O)[O-])c3nonc23)c2[nH]cnc2n1	-22.2	21.5*	13.9	5.8	11.1
Cc1csc(NC(=O)c2cc(=O)[nH]c3ccc(S(=O)(=O)N4CCOCC4)cc23)n1	57.3*	28.3	-3.1	-1.7	0.4
CO[C@@H]1CN(C)C(=O)c2cc(NS(C)(=O)=O)ccc2OC[C@@H](C)N(Cc2ccccc2)C[C@@H]1C	/	-1.1	/	/	/
N#C/C(=C\c1ccc(N2CCCCC2)c([N+](=O)[O-])c1)c1nn(-c2ccccc2)c(N)c1C#N	0.2	/	2.3	5.2	-0.2
Cc1ccc(OCC(=O)Nc2ccc(S(=O)(=O)N3CCCCC3)cc2)c([N+](=O)[O-])n1	-34.6	-0.8	-1.7	-1.9	-9.3
COc1ccc(O)c(/C=N/n2c(-c3ccco3)csc2=Nc2cccnc2)c1	21.4	61.9*	9.3	0.2	14.0
